This passage reports growth results from PubChem BioAssay (NCI).

Where “and” joins values, the source holds several entries; their conditions need not be identical. Identical values can stand only once. Compounds without any hit were thinned out: in the full panel of roughly 83,000, 20% have a hit.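 Cells were grown in 96-well plates and exposed to the test compound at a single concentration for 48 hours; results are reported as percent growth, with values below 10 considered active.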 Calls of active or inactive are those of the source.

The subject of the first test is SK-MEL-28 melanoma. The test is described as follows: NCI-60 one-dose screen, 48 h (100 = growth as untreated, 0 = no growth, -100 = all killed). The note with it: 10 µM. The protocol: Growth inhibition of the SK-MEL-28 human tumor cell line is measured as a screen for anti-cancer activity. Cells are grown in 96 well plates and exposed to the test compound for 48 hours. Compounds are tested at a single concentration, which is 10^-5 M for most compounds. The reported endpoint is percent growth (GI% or GIPRCNT), where numbers from 0 - 100% represent growth inhibition, and numbers from -100% - 0 represent cell death. For example, a value of 40 represents 60% growth inhibition. A value of 0 means no net growth occurred over the course of the experiment. A value of -40 indicates 40% of cells at the beginning of the experiment died by the end of the experiment. A value of -100 means all cells are dead at the end of the experiment.
NCI-60 Human Tumor Cell Lines Screen was performed using the standard one-dose NCI protocol, which is described in more detail at https://dtp.cancer.gov/discovery_development/nci-60/default.htm.
Compounds with GIPRCNT values below 10 were considered active. Activity score was based on GIPRCNT using the following formula: […]
Score is 0 for GIPRCNT values of 100 or above, 50 for GIPRCNT values of 0, and 100 for GIPRCNT values of -100.
As for `O=C(O)c1sccc1O`, the growth was 101% (inactive).

Still in this test, the particulars now being: 10 µM unless noted.
Turning to `Oc1nc(NCCc2ccccc2)sc1/C=C1\C=Nc2ncccc21`, the growth is 0.815% (active) and 16% (inactive). On the same count and under the same terms, for `Nc1ncnc2c1ncn2C1CC(O)C(CO)O1` (stereo not given) the value was 123% (inactive) and 115% (inactive).

`CCOc1ccc2c(S(=O)(=O)O)cccc2c1[N+](=O)[O-]`: the growth is 113% (inactive) and 118% (inactive). In the case of `COc1ccc(Cn2c(NCCN=C(N)N)nc(=O)n(Cc3ccc(F)cc3)c2=O)cc1`, the growth is 103% (inactive) and 97.9% (inactive). The same measure, in the same setting: the figure for `CC(C)C(=O)Nc1ccc([N+](=O)[O-])c(C(F)(F)F)c1` is 102% (inactive) and 107% (inactive). On the same count and under the same terms, for `CN(Cc1ccccc1)Cc1ccccc1` the value was 110% (inactive).

Consider `O=C1c2ccccc2C(=O)c2c(NCCNCCO)ccc(NCCNCCO)c21`, for which the growth is -36.8% (active) and 31.2% (inactive) and 16.9% (inactive). Same read-out and setting: for `C[N+](C)(C)CN1C(=O)c2ccccc2C1=O` the value was 98.6% (inactive); for `O=C(Oc1cccc(OC(=O)c2ccccc2)c1)c1ccccc1`, 115% (inactive) and 100% (inactive); for `Cc1ccc(S(=O)(=O)NCN2C(=O)c3ccccc3C2=O)cc1`, 111% (inactive).

Regarding `CCN(CC)CCc1nc(-c2ccccc2)no1`, the growth was 89.5% (inactive) and 106% (inactive). With `CC(C)N=c1cc2n(-c3ccc(Cl)cc3)c3ccccc3nc-2cc1Nc1ccc(Cl)cc1`, the growth was 67.7% (inactive) and 72.8% (inactive) and 57.9% (inactive). The same measure, in the same setting: for `Cc1ccc(-c2noc(C)n2)cc1` the value was 110% (inactive); for `CN(C)c1ccc(C(Cc2ccc3ccccc3n2)Cc2ccc3ccccc3n2)cc1`, 74.9% (inactive) and 92.8% (inactive).

In the case of `CCC(=O)C(CC)c1cccc(OC)c1` (stereo not given), the growth was 106% (inactive). With `CNc1cc(-c2cccc(OC(F)(F)F)c2)nc2ccc(N3CCCC3)cc12`, the growth is -66.3% (active) and -82.3% (active) and -64.4% (active). Same read-out and setting: the figure for `CCC(O)c1ccccc1` (stereo not given) is 75.7% (inactive) and 98.6% (inactive); for `CCN(CC)CCCC(C)Nc1cnc(C(=O)Nc2cc(F)cc3cccnc23)cn1` (stereo not given) it is 63.2% (inactive) and 22.7% (inactive); for `CCCCCN(CCCCC)CC(O)c1cc2c(c3ccccc13)CCCC2` (stereo not given) it is 89.1% (inactive) and 57.1% (inactive). On the same count and under the same terms, for `Cn1c(SSc2ccc(-c3cccnc3)n2C)ccc1-c1cccnc1` the value was 98.9% (inactive) and 104% (inactive); for `Oc1ccccc1/C=N\NC(=S)N/N=C/c1ccccc1O`, 53.6% (inactive) and 58.8% (inactive); for `CCCCOc1cc(C(=O)NCCN(CC)CC)c2ccccc2n1`, 102% (inactive) and 104% (inactive). Regarding `NC(=S)NS(=O)(=O)c1ccc(N)cc1`, the growth was 109% (inactive). The same measure, in the same setting: the figure for `NCCSC(C[N+](=O)[O-])c1ccccc1Cl` (stereo not given) is -20.5% (active); for `COc1cc(NS(C)(=O)=O)ccc1Nc1c2ccccc2nc2c(C)cccc12` it is 21.6% (inactive) and 21% (inactive); for `CC(/C=N/N1C(=O)c2ccccc2C1=O)c1ccccc1` (stereo not given) it is 103% (inactive). Turning to `O=C(CCl)c1ccc2c(c1)Nc1ccccc1S2`, the growth was 106% (inactive) and 115% (inactive). Same read-out and setting: the figure for `CNC(=O)c1cccnc1` is 116% (inactive). Turning to `O=C=NC(c1ccccc1)(c1ccccc1)c1ccccc1`, the growth is 114% (inactive). For `Cc1ccc2nc3c(nc2c1)-c1cccc2cccc-3c12`, the growth was 102% (inactive). Still for that read-out and setting: the figure for `CCN(CC)CCOc1ccc(/C=N/Nc2nc3c([nH]2)c(=O)n(C)c(=O)n3C)cc1` is 115% (inactive) and 112% (inactive).

Take `COC(=O)[C@H]1CCCN1C(=O)C1CCCN1C(=O)[C@@H](Cc1ccccc1)NC(=S)Nc1cc(C(F)(F)F)cc(C(F)(F)F)c1` (stereo not given in full): the growth was 109% (inactive) and 99.4% (inactive).

For `Cc1cc(N=Nc2ccc(C)c(N=Nc3cc(C)c(N)cc3N)c2)c(N)cc1N`, the growth is 98.9% (inactive) and 88.4% (inactive). In the case of `Cc1cc(-c2ccc(NS(=O)(=O)c3ccccc3)c(C)c2)ccc1NS(=O)(=O)c1ccccc1`, the growth was 92.2% (inactive) and 109% (inactive).

For `Cn1cnc([N+](=O)[O-])c1Sc1ncnc2nc[nH]c12`, the growth is 105% (inactive) and 116% (inactive). For `N#C/C(=C1C=C/C(=N/O)C(Br)=C/1)c1ccccc1`, the growth was 61.3% (inactive). Still for that read-out and setting: for `CC1=NN(c2ccccc2)C(=O)C1C(=O)c1ccccc1` (stereo not given) the value was 101% (inactive); for `Oc1ccc(/C=C/c2ccccc2)cc1`, 97.5% (inactive) and 99.8% (inactive).

Still in this test, the particulars now being: 100 µM.
Turning to `O=C(O)c1sccc1O`, the growth is 28.3% (inactive).
